Data reported in PubChem BioAssay (NCI).
This is part of a sample that, as a whole, favours compounds with a hit. Of some 79,000 tested, about 15% had one in any assay. A number with no mark means an inactive call. Active and inactive are the calls of the source. No stated cut-off is given here; in the data, active means growth inhibition above about 70%; inactive means the rest.

How the values were obtained:
[1] = NCI Yeast Anticancer Drug Screen. Data for the rad50 strain (AID 155);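 further: 0% = growth of vehicle-only cultures of the same strain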; conditions: S. cerevisiae rad50 strain growth inhibition; at 50.0 µM; hits give high values
Procedure, shortened: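 Relative growth inhibition (compound vs vehicle) was measured in yeast with a defined repair-gene alteration.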

[2] = NCI Yeast Anticancer Drug Screen. Data for the mec2-1 strain (AID 157); conditions: S. cerevisiae mec2-1 strain, at 50.0 µM, hits give high values
Procedure, shortened: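 Vehicle-treated cultures served as reference for growth inhibition of compound-exposed mec2-1 yeast.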

[3] = NCI Yeast Anticancer Drug Screen. Data for the sgs1 mgt1 strain (AID 161);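 further: 0% = growth of cultures given vehicle only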; conditions: S. cerevisiae sgs1 mgt1 strain, at 50.0 µM, hits give high values
Procedure, shortened: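 Inhibition of yeast growth, normalised to vehicle-treated controls, is reported for a strain bearing genetic alterations in DNA damage repair.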

[4] = NCI Yeast Anticancer Drug Screen. Data for the cln2 rad14 strain (AID 165);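 further: 0% = growth equal to vehicle treated cultures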; conditions: S. cerevisiae cln2 rad14 strain, at 50.0 µM, hits give high values
Procedure, shortened: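 Each compound was tested on cln2 rad14 yeast. Inhibition of growth was calculated against vehicle-exposed controls.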

[5] = NCI Yeast Anticancer Drug Screen. Data for the bub3 strain (AID 167); conditions: S. cerevisiae bub3 mutant strain, at 50.0 µM, hits give high values
Procedure, shortened: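 Screening used yeast with an engineered genetic alteration affecting cell cycle control. Compound-exposed cultures were compared with vehicle cultures, and reduced growth was taken as inhibition.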

[6] = NCI Yeast Anticancer Drug Screen. Data for the mlh1 rad18 strain (AID 175); conditions: S. cerevisiae mlh1 rad18 strain growth inhibition; at 50.0 µM; hits give high values
Procedure, shortened: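 Vehicle-treated cultures served as the reference for growth inhibition in a yeast strain carrying DNA damage repair alterations exposed to each compound.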

| Structure (SMILES) | growth inhibition [1] | growth inhibition [2] | growth inhibition [3] | growth inhibition [4] | growth inhibition [5] | growth inhibition [6] |
| --- | --- | --- | --- | --- | --- | --- |
| CCC1(CC)CC(=O)NC1=O | -4.95% | -11.6% | -40.5% | 1.5% | -26% | -11.1% |
| COc1ccc(CC2CC(Cc3ccc(OC)c(OC)c3)C(=O)O2)cc1OC (stereo unspecified) | -33.9% | 15.7% | -23.4% | -33.2% | 3.95% | 2.85% |
| CC(=O)OCC1OC(N2C(S)=C(C#N)C(c3ccco3)C(C(C)=O)=C2c2ccccc2)C(OC(C)=O)C(OC(C)=O)C1OC(C)=O (stereo unspecified) | 21.4% | 15.4% | -0.25% | -7.4% | -19.4% | -6.15% |
| Nc1nnnn1NC(=O)c1ccccc1 | -2.1% | -6.8% | -5.35% | -11.5% | -6% | -11.3% |
| CCN(CC)CCOC(=O)c1c2nc3c(C(=O)OCCN(CC)CC)ccc(C)c3oc-2c(C)c(=O)c1N | 79.5% (active) | 35.9% | 42.1% | -5.2% | 61.9% | 36.3% |
| COc1cc(Br)c(Br)cc1Br | 6.8% | 4.35% | -17.7% | 12.5% | 4.9% | 10.5% |
| O=C(O)CSc1cc(Br)c(Br)cc1C(=O)O | 6.05% | -11.3% | -0.85% | 9.5% | 9.8% | -15.9% |
| Cc1onc(-c2c(Cl)cccc2Cl)c1C(=O)SC1=NC(C)N2C(SC(=O)c3c(-c4c(Cl)cccc4Cl)noc3C)=NC(C)N12 (stereo unspecified) | 26.6% | 7.4% | 11.3% | 11.7% | 18.6% | 16.6% |
| O=C(O)CCCc1ccc(Oc2ccccc2)cc1 | -6.05% | -15.3% | 22% | -8.85% | -5% | -6.6% |
| CCN(CC)c1ccc(C)cc1Cl | -5.7% | 7.5% | -12.2% | -16.8% | 7.05% | 5.55% |
| O=C(O)C#Cc1cccc(Cl)c1 | -20.4% | -24.3% | -14.1% | -9.9% | -16.5% | -12.8% |
| CSc1n[nH]c(NC(=O)c2ccccc2Br)n1 | 4.2% | -0.9% | 29.4% | -19.6% | 3.65% | 30.5% |
| COC(=O)C(O)C(O)C(O)C(O)C(=O)OC (stereo unspecified) | 2.2% | 17.4% | 10.8% | -5.65% | 11.2% | 13.3% |
| O=C1c2ccccc2C(=O)c2cc(N=Nc3c(O)ccc4ccccc34)ccc21 | 2.05% | 35.9% | -6% | 4.25% | 2.7% | 2.1% |
| CNc1c(F)cc(N=Nc2ccccc2)cc1F | 14.7% | -8.2% | 30% | -20.7% | -4% | 10.1% |
| C#CCC[N+](C)(C)C | -0.75% | -12.5% | -5.2% | 11.2% | -7.45% | 4.55% |
| c1ccc(CN2CCCCC2)nc1 | -12.9% | -20.7% | -11.1% | 10.6% | -10.2% | -10.2% |
| CC(=O)OC1OCCCC1Cl (stereo unspecified) | -8.95% | -27.9% | -7.75% | -3.2% | -30.8% | 10.3% |
| O=[N+]([O-])c1ccc2c(c1)Cc1cc(N(CBr)CBr)ccc1-2 | 6.35% | 5.8% | -1.4% | -21.7% | -7.55% | 18.9% |
| CC(=O)NC(C(=O)O)C(C)(C)S (stereo unspecified) | -1.85% | -48.9% | -4.7% | 26.8% | -33.2% | 8.95% |
| Cc1cccc2nc(-c3ccccn3)n(CCc3ccncc3)c12 | 98.8% (active) | 99.2% (active) | 99.2% (active) | 98.1% (active) | 98.8% (active) | 98.7% (active) |

| Structure (SMILES) | growth inhibition [1] | growth inhibition [2] | growth inhibition [3] | growth inhibition [4] | growth inhibition [5] | growth inhibition [6] |
| --- | --- | --- | --- | --- | --- | --- |
| O=C(N=c1nc(NC(=O)c2ccccc2)ss1)c1ccccc1 | -0.25% | 7.7% | -2.8% | -42.2% | -17.1% | 13.2% |
| CC(I)CNC1=NCC(=O)N1 (stereo unspecified) | -8.6% | 5.9% | -9.9% | -21.1% | 13.1% | 13% |
| O=C(O)COc1ccc2ccccc2c1 (tested in a mixture with another compound) | -36% | -19.9% | -26.3% | -37.7% | -0.1% | -5.65% |
| S=c1nn[nH]n1-c1cccc2ccccc12 | 4.7% | 1.9% | -4.65% | 2.6% | -10.8% | -3.8% |
| O=C(NC(O)C(=O)O)c1ccc(Cl)cc1 (stereo unspecified) | -10.9% | -10.9% | -6.2% | 17.3% | -6.4% | -27.9% |
| c1ccc(C2=C([P+](c3ccccc3)(c3ccccc3)c3ccccc3)CCO2)cc1 | 99% (active) | 99.1% (active) | 98.7% (active) | 98.2% (active) | 98.3% (active) | 98.8% (active) |
| Nc1cc(Nc2ccc(Cl)[nH]c2=S)nc(N)n1 | 31.1% | 13.8% | 11.5% | 20.6% | 18.4% | 15.2% |
| OC1CC/C=C\CC/C=C/CCC1O (stereo unspecified) | -5.75% | 6.45% | 0.5% | 24.1% | 3.8% | 0.55% |
| COc1ccc2c(ccc3[nH]c4c(C)cnc(NCCCN(C)C)c4c32)c1 | -16.6% | -7.6% | -2.7% | -3.55% | 4.05% | -7.85% |
| Cc1ccc(C2SCC(=O)N2c2ccc(-c3ccc(-n4c(-c5ccccc5)nc5ccccc5c4=O)cc3)cc2)cc1 (stereo unspecified) | 14% | 6% | 33% | -0.45% | 45.8% | 55.8% |
| O=S1(=O)C2C=CC1CCCC2 | 3.35% | -12.7% | -6.9% | -30.9% | -11.6% | 2.05% |
| CCOc1ccccc1N(CCN(C)C)C(=O)C(c1ccccc1)c1ccccc1 | 20.9% | -18.7% | 1.05% | -7.7% | 25.6% | 31.8% |
| O=C(CCCC(=O)N/N=C/c1cccc([N+](=O)[O-])c1)N/N=C\c1cccc([N+](=O)[O-])c1 | 26.6% | 21.9% | 5.1% | 26.8% | 2.45% | 26.1% |
| OCC1NC(COC2OC(CO)C(O)C(O)C2O)C(O)C(O)C1O (stereo unspecified) | -17.5% | -14.9% | -19% | 17.1% | -0.25% | -6.25% |
| CCC(SC(C)=O)C(=O)O (stereo unspecified) | 13% | -16.1% | 2.65% | 14.4% | -2.05% | 9.5% |
| NCCNC(=O)c1ccccc1 | -6.5% | 1.8% | 0.75% | 17.3% | -7.95% | 4.65% |
| CCOc1c(Cl)cc(Cl)cc1C(c1ccc(Cl)cc1S(=O)(=O)O)c1cc(Cl)cc(Cl)c1OCC | 99.2% (active) | 99.3% (active) | 99.6% (active) | 98% (active) | 99% (active) | 99.2% (active) |
| CCC1CN2CCc3cc(OC)c(OC)cc3C2CC1CCCl (stereo unspecified) | -8.6% | 4.05% | -4.5% | -9.7% | -29.9% | -24.7% |
| COc1cc2c(cc1O)C(C)C(c1ccccc1)O2 (stereo unspecified) | 3.95% | 4.8% | 9.45% | -21.1% | 7.15% | 13.2% |
| COC(=O)c1cc(C(C)O)nc2ccccc12 (stereo unspecified) | 4.95% | 3.95% | 6.25% | 0.65% | 27% | 6.35% |
